The values that follow come from PubChem BioAssay (NCI).

Structures are written as SMILES. About 79,000 compounds went through this panel and 15% of them were active in at least one assay; those are over-represented in the sample as a whole. Unmarked numbers belong to inactive results. The source made the active and inactive calls. No stated cut-off is given here; in the data, active means growth inhibition above about 70%; inactive means the rest.

Assay [1] is described as follows: NCI Yeast Anticancer Drug Screen. Data for the rad50 strain (AID 155).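 Further: 0% = growth of vehicle-only cultures of the same strain.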 The settings on record: S. cerevisiae rad50 strain growth inhibition, hits give high values. An outline of the steps: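 Cells are treated with compound, grown, and their growth is then scored against vehicle-only cultures of the same repair-deficient yeast strain.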
The nature of assay [2]: NCI Yeast Anticancer Drug Screen. Data for the mec2-1 strain (AID 157). To be noted: S. cerevisiae mec2-1 strain, hits give high values. An outline of the steps:
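Using mec2-1 yeast: add compound, measure growth, express inhibition versus vehicle-treated cultures.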

Assay [3] can be described thus: NCI Yeast Anticancer Drug Screen. Data for the sgs1 mgt1 strain (AID 161).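 Further: 0% = growth of cultures given vehicle only.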 To be noted: S. cerevisiae sgs1 mgt1 strain, hits give high values. The gist of the method: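 Growth of a repair-deficient yeast mutant was monitored after compound treatment and expressed as inhibition relative to vehicle-treated cultures.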
Assay [4] in a line: NCI Yeast Anticancer Drug Screen. Data for the cln2 rad14 strain (AID 165).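 Further: 0% = growth equal to vehicle treated cultures.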 To be noted: S. cerevisiae cln2 rad14 strain, hits give high values. The gist of the method: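 Yeast strain cln2 rad14, bearing defects in cell cycle control and DNA repair, serves as the test system; values reflect growth inhibition compared with vehicle.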
Assay [5] in a line: NCI Yeast Anticancer Drug Screen. Data for the bub3 strain (AID 167). The settings on record: S. cerevisiae bub3 mutant strain, hits give high values. An outline of the steps: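 Part of a panel of yeast mutants defective in DNA damage repair or cell cycle regulation. Each strain is grown with compound, and inhibition is calculated relative to solvent-treated cultures.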
Assay [6] in a line: NCI Yeast Anticancer Drug Screen. Data for the mlh1 rad18 strain (AID 175). The settings on record: S. cerevisiae mlh1 rad18 strain growth inhibition, hits give high values. The gist of the method:
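Steps: expose repair-defective yeast to compound; measure growth; express inhibition against vehicle-treated controls.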

The mark [7] stands for this setting: at 5.0 µM (retest, dose inferred, filed as 0.5).
Where [8] appears, read: at 50.0 µM (retest, dose inferred, filed as 5.0).

With `COc1ccc(/C=C2\CCC(CN(C)C)C2=O)cc1` (centres undefined), the growth inhibition in assay [1] (setting [7]) is 19%; in assay [1] (setting [8]) it was 89% (active); in assay [1] (at 50.0 µM) it was 93.8% (active); in assay [2] (setting [7]), 19%; in assay [2] (setting [8]), 99% (active); in assay [2] (at 50.0 µM), 93.3% (active). For the same compound, the growth inhibition was 33% in assay [3] (setting [7]); 99% (active) in assay [3] (setting [8]); 93.2% (active) in assay [3] (at 50.0 µM); 27% in assay [4] (setting [7]); 48% in assay [4] (setting [8]); 91.8% (active) in assay [4] (at 50.0 µM). Besides, the growth inhibition was 36% in assay [5] (setting [7]); 99% (active) in assay [5] (setting [8]); 92.6% (active) in assay [5] (at 50.0 µM); 24% in assay [6] (setting [7]); 98% (active) in assay [6] (setting [8]); 88.8% (active) in assay [6] (at 50.0 µM).
In the case of `O=C1NC(=O)N(c2ccc([N+](=O)[O-])cc2)C1=O`, the growth inhibition is 9% in assay [1] (setting [7]); 3% in assay [1] (setting [8]); -0.3% in assay [1] (at 50.0 µM); 8% in assay [2] (setting [7]); 2% in assay [2] (setting [8]); 1.1% in assay [2] (at 50.0 µM). Moreover, the growth inhibition in assay [3] (setting [7]) is 3%; in assay [3] (setting [8]) it was 6%; in assay [3] (at 50.0 µM), -2.95%; in assay [4] (setting [7]), 9%; in assay [4] (setting [8]), 5%; in assay [4] (at 50.0 µM) it was 18.1%. The growth inhibition in assay [5] (setting [7]) is 6%; in assay [5] (setting [8]), 5%; in assay [5] (at 50.0 µM), -4.4%.
For the compound `CN(C)CC1CC/C(=C\c2ccc(O)cc2)C1=O` (centres undefined), the growth inhibition was 11% in assay [1] (setting [7]); 78% (active) in assay [1] (setting [8]); 89.2% (active) in assay [1] (at 50.0 µM); -19% in assay [2] (setting [7]); 98% (active) in assay [2] (setting [8]); 93.7% (active) in assay [2] (at 50.0 µM). For the same compound, the growth inhibition in assay [3] (setting [7]) is -4%; in assay [3] (setting [8]), 98% (active); in assay [3] (at 50.0 µM) it was 91.6% (active); in assay [4] (setting [7]), 24%; in assay [4] (setting [8]) it was 53%; in assay [4] (at 50.0 µM) it was 77.6% (active). Besides, the growth inhibition in assay [5] (setting [7]) was -26%; in assay [5] (setting [8]), 97% (active); in assay [5] (at 50.0 µM), 91.9% (active); in assay [6] (setting [7]) it was 19%; in assay [6] (setting [8]) it was 92% (active); in assay [6] (at 50.0 µM), 90.6% (active).
Turning to `Cc1cc(NS(=O)(=O)c2ccc(Nc3c4ccccc4nc4c(C(=O)NC(CO)(CO)CO)cccc34)cc2)no1`, the growth inhibition in assay [1] (setting [7]) is -1%; in assay [1] (setting [8]), 17%; in assay [1] (at 50.0 µM), 75.2% (active); in assay [2] (setting [7]), -5%; in assay [2] (setting [8]), -10%; in assay [2] (at 50.0 µM), 23.9%. Besides, the growth inhibition in assay [3] (setting [7]) is -1%; in assay [3] (setting [8]), -3%; in assay [3] (at 50.0 µM) it was -1.6%; in assay [4] (setting [7]), -21%; in assay [4] (setting [8]), 17%; in assay [4] (at 50.0 µM) it was 71.5% (active). Also, the growth inhibition in assay [5] (setting [7]) was 0%; in assay [5] (setting [8]), -6%; in assay [5] (at 50.0 µM), 6.25%; in assay [6] (setting [7]), -2%; in assay [6] (setting [8]) it was 19%; in assay [6] (at 50.0 µM), 74% (active).
In the case of `O=C(CC1(O)C(=O)Nc2c(Cl)ccc(Cl)c21)c1ccc(Cl)cc1Cl` (centres undefined), the growth inhibition in assay [1] (setting [7]) is 25%; in assay [1] (setting [8]) it was 25%; in assay [1] (at 50.0 µM) it was 91.6% (active); in assay [2] (setting [7]), 13%; in assay [2] (setting [8]), 13%; in assay [2] (at 50.0 µM), 90.7% (active). For the same compound, the growth inhibition is 18% in assay [3] (setting [7]); 18% in assay [3] (setting [8]); 90.8% (active) in assay [3] (at 50.0 µM); -6% in assay [4] (setting [7]); -6% in assay [4] (setting [8]); 91.3% (active) in assay [4] (at 50.0 µM). In addition, the growth inhibition in assay [5] (setting [7]) is -2%; in assay [5] (setting [8]) it was -2%; in assay [5] (at 50.0 µM), 93.7% (active); in assay [6] (setting [7]), 19%; in assay [6] (setting [8]), 19%; in assay [6] (at 50.0 µM), 92.2% (active).
`O=C(Nc1c(Cl)cccc1Cl)OCCOc1ccc(Cl)cc1Cl`: the growth inhibition was 44% in assay [1] (setting [7]); 73% (active) in assay [1] (setting [8]); 88.5% (active) in assay [1] (at 50.0 µM); 36% in assay [2] (setting [7]); 57% in assay [2] (setting [8]); 90.8% (active) in assay [2] (at 50.0 µM). For the same compound, the growth inhibition in assay [3] (setting [7]) was 47%; in assay [3] (setting [8]), 58%; in assay [3] (at 50.0 µM) it was 91.2% (active); in assay [4] (setting [7]), 34%; in assay [4] (setting [8]), 61%; in assay [4] (at 50.0 µM) it was 88.2% (active). Also, the growth inhibition in assay [5] (setting [7]) is 38%; in assay [5] (setting [8]) it was 71% (active); in assay [5] (at 50.0 µM), 90.7% (active); in assay [6] (setting [7]), 55%; in assay [6] (setting [8]) it was 80% (active); in assay [6] (at 50.0 µM), 90% (active).
With `Cc1c2ccncc2cc2c3ccccc3n(C)c12`, the growth inhibition is -23% in assay [1] (setting [7]); 97% (active) in assay [1] (setting [8]); 99% (active) in assay [1] (at 50.0 µM); -58% in assay [2] (setting [7]); 97% (active) in assay [2] (setting [8]); 98.7% (active) in assay [2] (at 50.0 µM). The growth inhibition in assay [3] (setting [7]) was -45%; in assay [3] (setting [8]), 97% (active); in assay [3] (at 50.0 µM), 98.7% (active); in assay [4] (setting [7]), -50%; in assay [4] (setting [8]), 98% (active); in assay [4] (at 50.0 µM), 98.2% (active). Further, the growth inhibition in assay [5] (setting [7]) is -63%; in assay [5] (setting [8]), 98% (active); in assay [5] (at 50.0 µM), 98.8% (active); in assay [6] (setting [7]), -95%; in assay [6] (setting [8]) it was 97% (active); in assay [6] (at 50.0 µM), 99.2% (active).
In the case of `O=S(=O)(Cl)c1ccc(Br)cc1`, the growth inhibition in assay [1] (setting [7]) is 45%; in assay [1] (setting [8]) it was 99% (active); in assay [1] (at 50.0 µM), 37.3%; in assay [2] (setting [7]), 68%; in assay [2] (setting [8]), 100% (active); in assay [2] (at 50.0 µM), -4.55%. Besides, the growth inhibition in assay [3] (setting [7]) was 72% (active); in assay [3] (setting [8]) it was 99% (active); in assay [3] (at 50.0 µM) it was 0.15%; in assay [4] (setting [7]) it was 21%; in assay [4] (setting [8]), 100% (active); in assay [4] (at 50.0 µM) it was -76.1%. For the same compound, the growth inhibition is 84% (active) in assay [5] (setting [7]); 99% (active) in assay [5] (setting [8]); 9.25% in assay [5] (at 50.0 µM); 28% in assay [6] (setting [7]); 99% (active) in assay [6] (setting [8]); 0.55% in assay [6] (at 50.0 µM).
Regarding `CSC(=S)N/N=C(\C)c1nccnc1C`, the growth inhibition in assay [1] (setting [7]) was 5%; in assay [1] (setting [8]), 98% (active); in assay [1] (at 50.0 µM) it was 98.7% (active); in assay [2] (setting [7]), 7%; in assay [2] (setting [8]), 99% (active); in assay [2] (at 50.0 µM), 98.9% (active). Besides, the growth inhibition in assay [3] (setting [7]) is 3%; in assay [3] (setting [8]) it was 98% (active); in assay [3] (at 50.0 µM), 98.7% (active); in assay [4] (setting [7]) it was -10%; in assay [4] (setting [8]), 97% (active); in assay [4] (at 50.0 µM) it was 98% (active). Further, the growth inhibition was 21% in assay [5] (setting [7]), 98% (active) in assay [5] (setting [8]) and 99% (active) in assay [5] (at 50.0 µM).
Turning to `C=C1C(=O)OC2CC1C(O)C/C(C)=C/CC/C(C)=C/C(O)CC2C` (centres undefined), the growth inhibition is 18% in assay [1] (setting [7]); 70% (active) in assay [1] (setting [8]); -4.95% in assay [1] (at 50.0 µM); 19% in assay [2] (setting [7]); 84% (active) in assay [2] (setting [8]); -20.6% in assay [2] (at 50.0 µM). For the same compound, the growth inhibition in assay [3] (setting [7]) is 15%; in assay [3] (setting [8]) it was 54%; in assay [3] (at 50.0 µM), 9.6%; in assay [4] (setting [7]), 11%; in assay [4] (setting [8]), 46%; in assay [4] (at 50.0 µM) it was -5%. Also, the growth inhibition in assay [5] (setting [7]) was 26%; in assay [5] (setting [8]), 84% (active); in assay [5] (at 50.0 µM), -7.7%; in assay [6] (setting [7]) it was 48%; in assay [6] (setting [8]), 95% (active); in assay [6] (at 50.0 µM), 83.5% (active).
